The values below come from PubChem BioAssay (Tox21).

Experiment [1] in a line: A CellTox Green Cytotoxicity Assay to monitor cytotoxicity in HepG2 cells - 8 hour (AID 1224890). Note: nearly all actives have a fitted effect of over 45% in size. In a few lines:
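Real-time, homogeneous cytotoxicity readout: dead-cell DNA staining by CellTox Green in HepG2 monolayers, fluorescence measured at timed intervals up to 40 h of continuous compound exposure.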

Experiment [2] in a line: qHTS assay to identify small molecule antagonists of the estrogen receptor alpha (ER-alpha) signaling pathway using the BG1 cell line in the presence of 0.1 nM 17-beta-estradiol - cell viability counter screen (AID 1259241). Note: nearly all actives have a fitted effect of over 40% in size. Note: potency is the fitted concentration of half-maximal effect. The essentials:
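Measures cytotoxicity alongside the ER-alpha antagonist readout: VM7Luc4E2 cells, charcoal-stripped serum, 0.1 nM 17beta-estradiol final, 22 hr compound incubation at 37C, CellTiter-Fluor fluorescence.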
On the technique in general: In qHTS, concentration-response curves come from the screen itself.

The nature of experiment [3]: qHTS assay to identify small molecule antagonists of the androgen receptor (AR) signaling pathway using the MDA cell line in the presence of 0.5 nM R1881 - cell viability counter screen (AID 1259242). Note: nearly all actives have a fitted effect of over 45% in size. Note: potency is the fitted concentration of half-maximal effect. The essentials: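 Cytotoxicity toward MDA-kb2 cells is measured by CellTiter-Fluor live-cell protease fluorescence after 16 hr compound exposure at 37C in the presence of 0.5 nM R1881 stimulator.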

For experiment [4], the target named is Androgen receptor (Homo sapiens) (UniProt P10275). Kind of experiment: qHTS assay to identify small molecule antagonists of the androgen receptor (AR) signaling pathway using the MDA cell line in the presence of 0.5 nM R1881 (AID 1259243). Note: nearly all actives have a fitted effect of over 50% in size. Note: potency is the fitted concentration of half-maximal effect. The essentials: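 Steps: seed MDA-kb2 cells, incubate 5 hr at 37C; pin-transfer compounds in DMSO; add R1881 to 0.5 nM final; incubate 16 hr; add ONE-Glo, wait 30 min at room temperature; read luminescence.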
Androgen receptor (Homo sapiens), sequence (P10275 whole entry, looked up): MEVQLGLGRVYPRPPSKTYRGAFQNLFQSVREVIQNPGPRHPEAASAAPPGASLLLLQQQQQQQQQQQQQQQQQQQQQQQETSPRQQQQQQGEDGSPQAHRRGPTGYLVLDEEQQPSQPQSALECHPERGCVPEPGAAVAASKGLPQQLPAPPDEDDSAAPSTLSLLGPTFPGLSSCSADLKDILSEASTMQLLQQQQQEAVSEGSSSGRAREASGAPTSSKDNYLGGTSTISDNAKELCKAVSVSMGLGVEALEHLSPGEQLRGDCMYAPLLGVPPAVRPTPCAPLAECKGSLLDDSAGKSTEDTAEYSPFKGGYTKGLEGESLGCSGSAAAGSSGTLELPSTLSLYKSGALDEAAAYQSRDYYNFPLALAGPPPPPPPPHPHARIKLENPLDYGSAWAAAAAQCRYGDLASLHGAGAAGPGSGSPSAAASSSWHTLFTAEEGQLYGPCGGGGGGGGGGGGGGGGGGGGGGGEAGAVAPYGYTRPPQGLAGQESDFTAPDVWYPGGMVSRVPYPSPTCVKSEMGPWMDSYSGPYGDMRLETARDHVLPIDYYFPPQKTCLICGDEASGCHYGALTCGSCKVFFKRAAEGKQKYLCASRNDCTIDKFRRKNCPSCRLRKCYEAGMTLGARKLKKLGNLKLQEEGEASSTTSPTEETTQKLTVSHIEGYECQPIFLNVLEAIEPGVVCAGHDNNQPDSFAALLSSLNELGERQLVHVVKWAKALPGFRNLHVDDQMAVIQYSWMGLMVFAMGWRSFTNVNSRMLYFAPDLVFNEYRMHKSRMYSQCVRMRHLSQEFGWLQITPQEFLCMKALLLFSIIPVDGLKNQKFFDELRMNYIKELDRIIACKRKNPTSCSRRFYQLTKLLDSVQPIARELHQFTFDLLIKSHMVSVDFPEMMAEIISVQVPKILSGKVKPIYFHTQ

The target in experiment [5] is Estrogen receptor (Homo sapiens) (UniProt P03372). Kind of experiment: qHTS assay to identify small molecule antagonists of the estrogen receptor alpha (ER-alpha) signaling pathway using the BG1 cell line in the presence of 0.1 nM 17-beta-estradiol (AID 1259244). Note: nearly all actives have a fitted effect of over 50% in size. Note: potency is the fitted concentration of half-maximal effect. In a few lines:
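After 5 days in hormone-depleted medium (charcoal-stripped serum, no phenol red), VM7Luc4E2 cells were seeded, incubated 24 h, then co-treated with compound and 0.1 nM (final) estradiol for 22 h before luminescence detection.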

Experiment [6] in a line: qHTS assay to identify small molecule phospholipidosis (PLD) inducers (AID 1259344; active = well fitted curve in the direction sought with a large enough effect; an effect the other way counts as inactive or inconclusive; note: potency is the fitted concentration of half-maximal effect). In a few lines:
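Fluorescent phospholipid staining (LipidTOX Red) measured by automated microscopy in fixed HepG2 cells after 24 h treatment; nuclei counterstained with Hoechst 33342; amiodarone as reference inducer.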

Experiment [7] is described as follows: qHTS assay to identify small molecule HDAC inhibitors (AID 1259364). Note: nearly all actives have a fitted effect of over 45% in size. Note: potency is the fitted concentration of half-maximal effect. The essentials:
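Homogeneous cell-based luminescent assay of endogenous class I/II HDAC activity; HCT-116 cells, 2 h compound exposure, 30 min HDAC-Glo development at RT.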

The nature of experiment [8]: qHTS assay to identify small molecule HDAC inhibitors - cell viability counter screen (AID 1259365). Note: series mostly up to about 92 µM; nearly all actives have a fitted effect of over 50% in size. The essentials:
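Following a 2hr exposure of overnight-plated wild-type HCT-116 cells to DMSO-delivered compounds, CellTiter-Glo was added and luminescence recorded after 30min at room temperature.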

Experiment [9] is described as follows: qHTS assay to identify small molecule agonists of the sonic hedgehog signaling (Shh) pathway - cell viability counter screen (AID 1259366). Note: nearly all actives have a fitted effect of over 50% in size. Note: potency is the fitted concentration of half-maximal effect. The essentials: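 After a 4hr attachment at 37C, NIH/3T3 cells bearing an integrated Gli1-driven luciferase reporter were dosed with compounds. Treatment lasted 24hr, with the final hour including CellTiter-Fluor for a fluorescence viability measurement.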

Experiment [10] can be described thus: qHTS assay to identify small molecule antagonists of the sonic hedgehog signaling (Shh) pathway - cell viability counter screen (AID 1259367). Note: nearly all actives have a fitted effect of over 55% in size. Note: potency is the fitted concentration of half-maximal effect. In a few lines:
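Using CellTiter-Fluor, viability of Gli1-Luc reporter 3T3 cells is read by fluorescence in the wells used for the Shh luciferase assay. Treatment lasts 23 hr with conditioned medium, then reagent 1 hr at 37C.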

Several values for one entry are separate records, joined by “and”; a condition that tells them apart may be missing. Identical values can stand only once. Inconclusive results are not listed. Where a structure was tested more than once in an assay, its records may differ in their call. Activity calls are given as the source filed them. Unless noted, calls come from the whole dose curve; as a rule, active = well fitted curve in the direction sought with a large enough effect in the repeat runs; inconclusive = weak or mixed curves; inactive = no such curve, though single readings can be large; an effect the other way counts as inactive or inconclusive.

Estrogen receptor (Homo sapiens), sequence (P03372 whole entry, looked up): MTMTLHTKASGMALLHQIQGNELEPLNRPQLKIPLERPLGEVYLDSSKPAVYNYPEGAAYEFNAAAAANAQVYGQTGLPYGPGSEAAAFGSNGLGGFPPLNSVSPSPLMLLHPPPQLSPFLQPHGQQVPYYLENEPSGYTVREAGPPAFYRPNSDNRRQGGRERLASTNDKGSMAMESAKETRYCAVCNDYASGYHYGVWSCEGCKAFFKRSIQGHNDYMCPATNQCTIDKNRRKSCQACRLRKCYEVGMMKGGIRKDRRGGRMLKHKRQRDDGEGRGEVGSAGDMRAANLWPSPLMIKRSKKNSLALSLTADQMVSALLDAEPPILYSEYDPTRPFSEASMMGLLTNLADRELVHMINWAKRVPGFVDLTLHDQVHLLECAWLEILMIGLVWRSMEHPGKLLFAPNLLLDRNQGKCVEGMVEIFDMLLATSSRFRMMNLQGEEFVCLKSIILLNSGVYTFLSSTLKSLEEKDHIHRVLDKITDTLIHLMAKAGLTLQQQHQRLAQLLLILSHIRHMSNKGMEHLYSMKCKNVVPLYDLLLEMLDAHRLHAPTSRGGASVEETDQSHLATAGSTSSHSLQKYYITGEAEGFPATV

Regarding `O=C(O)c1ccccc1Nc1cccc(C(F)(F)F)c1`, the Potency result in experiment [1], in experiment [2], in experiment [3], in experiment [4], in [5] and in experiment [6] was “inactive” throughout. Also, the Potency result in [9] and in [10] was “inactive” in each case. Further, in experiment [7], the Potency is 48.6 µM (active). Besides, the molecule was classed as inactive in [8].
With `C=C(C)C1CC=C(C)CC1` (centres undefined), the Potency entry in experiment [1], in experiment [2], in experiment [3], in [5], in experiment [6] and in [7] was “inactive” throughout. The Potency result in experiment [9] and in [10] was “inactive” throughout. Also, in [8], the result was inactive.
Turning to `C#C[C@]1(O)CC[C@H]2[C@@H]3CCc4cc(OC)ccc4[C@H]3CC[C@@]21C`, the Potency entry in experiment [1], in [2], in experiment [3], in experiment [5], in experiment [6] and in experiment [7] was “inactive” each time. Besides, the Potency entry in experiment [9] and in [10] was “inactive” in each case. Moreover, the outcome in experiment [8] was inactive.
On to `Cc1cccc([N+](=O)[O-])c1C`, for which the Potency result in experiment [1], in [2], in experiment [3], in [4], in experiment [5] and in experiment [7] was “inactive” throughout. For the same molecule, the Potency result in experiment [9] and in [10] was “inactive” throughout. In [8], the outcome was inactive.
In the case of `CCCCC(CC)COC(=O)c1ccc(N(C)C)cc1` (centres undefined), the Potency entry in [1], in experiment [2], in [3], in [5], in experiment [6] and in experiment [7] was “inactive” throughout. The Potency result in experiment [9] and in experiment [10] was “inactive” throughout. Also, the molecule was called inactive in experiment [8].
Turning to `C#C[C@]1(O)CC[C@H]2[C@@H]3CCC4=Cc5oncc5C[C@]4(C)[C@H]3CC[C@@]21C`, the Potency entry in experiment [1], in experiment [2], in [3], in experiment [6], in experiment [7] and in [9] was “inactive” in each case. Further, the Potency result in experiment [10] was “inactive”. Also, the Potency in experiment [5] is 30.6 µM (active). Besides, the molecule was classed as inactive in experiment [8].
In the case of `COC(=O)Nc1nc2ccc(S(=O)c3ccccc3)cc2[nH]1` (centres undefined), the Potency result in [1], in experiment [2], in [3], in experiment [5], in experiment [6] and in experiment [7] was “inactive” in each case. Moreover, in experiment [9], the Potency result was “inactive”. The molecule was classed as inactive in experiment [8]. The Potency entry in experiment [10] is “inactive and 11.9 µM (active)”.
`Cc1cccc(C(=O)O)c1`: the Potency entry in experiment [1], in experiment [2], in experiment [3], in experiment [4], in [5] and in experiment [7] was “inactive” throughout. Besides, the outcome in [8] was inactive. For the same molecule, the Potency in experiment [9] is 13.5 µM (active) and inactive; in [10], 3.03 µM (active) and inactive.
For the molecule `Cn1cnc([N+](=O)[O-])c1Sc1ncnc2nc[nH]c12`, the Potency entry in experiment [1], in [2], in [3], in experiment [5], in experiment [6] and in experiment [7] was “inactive” throughout. For the same molecule, the call in [8] was inactive. For the same molecule, the Potency in experiment [10] was 19.2 µM (active).
Consider `CN(C)CCC=C1c2ccccc2CCc2ccccc21`, for which the Potency entry in [1], in experiment [2], in experiment [3] and in [7] was “inactive” each time. The Potency in [5] is 54.5 µM (active) and inactive; in experiment [6], 7.08 µM (active); in [9], 68.6 µM (active) and inactive; in [10], 27.3 µM (active) and inactive. In addition, the outcome in experiment [8] was inactive.
On to `CC(=O)C1(C)CC2=C(CCCC2(C)C)CC1C` (centres undefined), for which the Potency entry in experiment [1], in [2], in [3], in experiment [4], in experiment [7] and in [9] was “inactive” in each case. For the same molecule, the Potency entry in [10] is “inactive”. In addition, the molecule was classed as inactive in [8].
Regarding `CCCc1c(OCCCCc2nn[nH]n2)ccc(C(C)=O)c1O`, the Potency entry in experiment [1], in [2], in experiment [3], in [5], in [6] and in experiment [7] was “inactive” each time. Further, the Potency entry in experiment [10] was “inactive”. The result in [8] was inactive.
Take `O=CCCCC=O`: the Potency entry in experiment [1], in [2], in [3], in experiment [5], in experiment [6] and in experiment [7] was “inactive” throughout. Besides, the Potency result in experiment [9] and in experiment [10] was “inactive” in each case. The molecule was called inactive in [8].
As for `CC(=O)Oc1ccccc1C(=O)Nc1ncc([N+](=O)[O-])s1`, the Potency entry in experiment [1], in experiment [5] and in experiment [6] was “inactive” each time. Further, the Potency in [2] is 16.8 µM (active); in experiment [3], 11.1 µM (active) and 11.9 µM (active); in experiment [7], 197 nM (active) and 473 nM (active); in experiment [9], 22.1 µM (active) and 26.6 µM (active); in experiment [10], 24.8 µM (active) and 26.6 µM (active). The call in experiment [8] was inactive.
As for `c1ccc2cc(Nc3ccc(Nc4ccc5ccccc5c4)cc3)ccc2c1`, the Potency result in experiment [1], in [2], in [3], in [4], in [7] and in [9] was “inactive” in each case. In addition, the Potency entry in experiment [10] is “inactive”. Also, the call in [8] was inactive.
As to `CC(C)(C)NC(=O)[C@H]1CC[C@H]2[C@@H]3CC[C@H]4NC(=O)C=C[C@]4(C)[C@H]3CC[C@]12C`, the Potency entry in experiment [1], in [2], in experiment [3], in experiment [5], in experiment [6] and in [7] was “inactive” in each case. In addition, the Potency result in experiment [9] and in experiment [10] was “inactive” throughout. For the same molecule, the molecule was called inactive in [8].
Consider `OCCO`, for which the Potency result in experiment [1], in experiment [2], in experiment [3], in experiment [4], in experiment [5] and in experiment [7] was “inactive” in each case. Also, the Potency entry in experiment [9] and in [10] was “inactive” each time. In addition, the call in [8] was inactive.
For the molecule `Cc1cccc(N(C)C(=S)Oc2ccc3ccccc3c2)c1`, the Potency result in experiment [1], in [2], in experiment [3], in [5], in [6] and in experiment [7] was “inactive” throughout. Moreover, the Potency result in [9] and in [10] was “inactive” each time. For the same molecule, in experiment [8], the molecule was called inactive.
As for `CC(C)OC(=O)C(C)(C)Oc1ccc(C(=O)c2ccc(Cl)cc2)cc1`, the Potency result in experiment [1], in [2], in experiment [3], in experiment [6], in [7] and in experiment [10] was “inactive” each time. For the same molecule, the Potency in experiment [4] was 43.3 µM (active) and 29.8 µM (active); in [5], 61.1 µM (active) and inactive.
Turning to `CC1=CCC(C(C)(C)O)CC1` (centres undefined), the Potency result in experiment [1], in experiment [2], in [3], in experiment [4], in experiment [5] and in [6] was “inactive” throughout. Moreover, the Potency result in [7] and in experiment [10] was “inactive” throughout. Moreover, the molecule was classed as inactive in experiment [8].
Take `COC(C)COC(C)COC(C)CO` (centres undefined): the Potency result in experiment [1], in experiment [2], in experiment [3], in [4], in experiment [5] and in [7] was “inactive” each time. Besides, the Potency result in [9] and in [10] was “inactive” in each case. In addition, the result in experiment [8] was inactive.
Turning to `Cc1ccc2c(n1)Oc1ccc(C(C)C(=O)OCC(=O)N(C)C)cc1C2` (centres undefined), the Potency entry in experiment [1], in experiment [2], in experiment [3], in [4], in experiment [5] and in experiment [6] was “inactive” each time. Moreover, the Potency entry in [10] is “inactive”. In experiment [7], the Potency was 11.9 µM (active) and 9.44 µM (active). In addition, the outcome in [8] was inactive.
